We go through five compounds from PubChem BioAssay.

As a reminder, the inhibition is the relative decrease from the control value, in per cent.

SMILES strings stand for the structures. Records with an inconclusive call do not appear. Activity calls are given as the source filed them.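 The calls were made as follows, unless noted: active = response below a set limit, under 55% cells CD8-positive and vesicle-bound, and CD8 cells' 90th-percentile brightness under 279; inactive = the rest.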

Experiment [1] can be described thus: rapamycin-like changes in RPL19A-GFP expression – cell-based, S. cerevisiae, multiplex flow cytometry, primary screen (AID 1862; in the data active = percent of DMSO control GFP below about 86%;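 also: lower values mimic rapamycin by blocking the RPL19A rise seen in DMSO cells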). As to conditions: S. cerevisiae RPL19A-GFP strain, flow cytometry fluorescence, 3 h; at 10 µM; stronger effect = lower value. A general note: A flow cytometer gives signals particle by particle.
A short description of experiment [2]: TOR pathway GLN3 branch reporter MEP2-GFP changes – S. cerevisiae, multiplex flow cytometry, primary screen (AID 1867;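 active = GFP response, as percent of the DMSO control, above the screen-wide mean plus 3 SD, about 139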;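 also: median GFP channel fluorescence of barcode-gated MEP2-GFP cells measured by flow cytometry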). As to conditions: S. cerevisiae MEP2-GFP strain, 3 h, at 10 µM, stronger effect = higher value, 100% means same as DMSO wells.
Experiment [3] can be described thus: TOR pathway RTG branch CIT2 reporter changes – S. cerevisiae, GFP fusion, multiplex flow cytometry, primary screen (AID 1870;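 active = percent response above a set limit, the screen-wide mean plus 3 SD, cut at about 130% in these data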;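 also: barcoded CIT2-GFP strain pooled with four other GFP strains with rapamycin as positive control; median GFP fluorescence per well over plate mean of DMSO wells so 100% = DMSO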). As to conditions: S. cerevisiae CIT2-GFP expression, 3 h, at 10 µM, stronger effect = higher value.
Experiment [4] can be described thus: TOR pathway LAP4-GFP level changes – S. cerevisiae, multiplex flow cytometry, primary screen (AID 1873;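 active = GFP signal, as percent of the solvent control, above the screen mean plus 3 SD, about 149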). As to conditions: S. cerevisiae LAP4-GFP expression, 3 h, at 10 µM, stronger effect = higher value.
Experiment [5] is described as follows: yeast AGP1-GFP level changes, GLN3 branch – cell-based, multiplex flow cytometry, S. cerevisiae, primary screen (AID 1887;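 active = GFP signal above the screen-wide mean plus 3 SD, that is over about 124.5% of the solvent control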;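 also: AGP1-GFP fusion strain of S. cerevisiae within a five-strain barcoded multiplex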). As to conditions: 3 h, at 10 µM, stronger effect = higher value.
The nature of experiment [6]: reduced mouse 2C T cell binding to pMHC/ICAM-1 vesicles – MLPCN validation set, flow cytometry, LFA-1/ICAM-1 modulator project, pilot screen (AID 2523).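 As to vesicle binding response: mean PE anti-B7-1 fluorescence of CD8+ cells relative to row control; 100% = QL9-loaded vesicles with DMSO vehicle in the same plate row.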 As to conditions: 2C mouse CD8+ T cells, at 7 µM, stronger effect = lower value; double positive events: measured here: CD8+/vesicle+ event percentage.
Experiment [7] has as its target Integrin beta-1 (Homo sapiens) + Integrin alpha-4 (Homo sapiens) (UniProt P13612+P05556). As to the kind of experiment: alpha4beta1 integrin LIBS antibody binding reduction – U937 cells, HUTS-21 mAb, flow cytometry, validation set, VLA-4 allosteric modulator project, pilot screen (AID 2674;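 active = inhibition above 50%, about 3 SD of the validation set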;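 also: antibody binding induced by the VLA-4 ligand LDV present at three times its Kd; 0% = LDV ligand with antibody and no compound and 100% = antibody without LDV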). As to conditions: HUTS-21 LIBS mAb binding, at 6.7 µM, stronger effect = higher value, binding induced by LDV ligand.

Experiment [8] is described as follows: calorie-restriction mimetic ROS inhibitors, yeast – validation compound set, pilot screen (AID 2706;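 active = superoxide response below 65% of plate, a cut near 3 SD across the whole screen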;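 also: yeast exposed to compound for one week at 30 degrees C before staining; 100% = mean of all compound wells on the same plate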). As to conditions: S. cerevisiae aging, superoxide DHE fluorescence; at 10 µM, stronger effect = lower value.
Experiment [9] concerns the target Beta-adrenergic receptor kinase 1 (Homo sapiens) (UniProt P25098). As to the kind of experiment: GRK2 binders displacing RNA aptamer, biochemical, validation, human GRK2, bead flow cytometry (AID 488806;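 active = aptamer binding inhibition above 30%, about 3 SD of noise from non-fluorescent compounds; inactive = inhibition at or below 30%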). As to conditions: bead-bound GRK2, FAM-aptamer displacement, at 10 µM, stronger effect = higher value.
Experiment [10] addresses AP-2 complex subunit beta (Homo sapiens) (UniProt P63010). As to the kind of experiment: beta-arrestin/AP2 interaction blockers – biochemical, validation set, GST-AP2 beads, flow cytometry, pilot screen (AID 504541;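 active = inhibition above 54%, about 3 SD of non-fluorescent compounds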;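 also: AP2 carries R879A mutation and is captured from E. coli lysate; bead-bound FITC arrestin peptide fluorescence measuring arrestin peptide binding to AP2; 0% = DMSO wells and 100% = excess unlabeled arrestin peptide control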). As to conditions: FITC arrestin peptide, at 10 µM, stronger effect = higher value, AP2 beta2 appendage fragment, R879A mutant.
Experiment [11] in a line: cytosolic pH regulators acting via V-ATPase – S. cerevisiae, pHLuorin, HTS validation (AID 504600; in the data active = response above about 15%;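 also: plate controls were DMSO for no effect and reference compound for full effect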). As to conditions: V-ATPase proton transport, at 10 µM, stronger effect = higher value.
Experiment [12] has as its system anti-desmoglein-3 scFv antibody binding to human DSG3. Kind of experiment: blockers of pathogenic pemphigus antibody–desmoglein-3 binding – biochemical, validation compound set, bead-based, flow cytometry, pilot screen (AID 588368;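 active = binding below the plate cutoff, the plate median minus 3 SD, with a reading above zero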;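 also: signal is the median channel fluorescence of bead-bound GFP antibody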). As to conditions: Protein G beads, DSG3-Fc, scFv-GFP binding, at 10 µM, stronger effect = lower value.
Experiment [13] can be described thus: Nile Red efflux blockade in pump-expressing yeast – validation compound set, multiplex, phenotypic, pilot screen (AID 588506;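 active = efflux inhibition above 0.42, the validation set average plus 4 SD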;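 also: Nile Red retained in cells so higher fluorescence means more efflux inhibition; 0 = negative control wells and 1 = enniatin B 25 µM full block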). As to conditions: S. cerevisiae pump-expressing triplex, Nile Red efflux flow cytometry; at 10 µM; stronger effect = higher value; the pumps come from Candida albicans.
Experiment [14] has as its target ATP-binding cassette sub-family B member 6 (Homo sapiens) (UniProt Q9NP58). Kind of experiment: blockers of ABCB6-driven porphyrin uptake – K562-ABCB6 cells, flow cytometry, validation set, pilot screen (AID 588550;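 active = inhibition above the screen-wide mean plus 3 SD, about 51%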;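 also: 0% = DMSO wells and 100% = benzethonium chloride 70 µM positive control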). As to conditions: K562-ABCB6 porphyrin accumulation, 1 h, at 10 µM, stronger effect = higher value.
A short description of experiment [15]: AML differentiation inducers, ER-HoxA9 marrow cells – cell-based, GFP/MAC1 double positive, flow cytometry, validation set, primary screen (AID 588685;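 active = differentiation response of at least 50%, scaled between solvent and reference control, from cells with both markers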;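 also: compound exposure lasts four days before antibody staining and flow analysis; 0% = DMSO wells and 100% = 5 µM fulvestrant positive control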). As to conditions: stronger effect = higher value, normalized: vehicle 0, fulvestrant 100.

Chain of Integrin beta-1 (Homo sapiens) + Integrin alpha-4 (Homo sapiens) (P05556 whole entry, looked up): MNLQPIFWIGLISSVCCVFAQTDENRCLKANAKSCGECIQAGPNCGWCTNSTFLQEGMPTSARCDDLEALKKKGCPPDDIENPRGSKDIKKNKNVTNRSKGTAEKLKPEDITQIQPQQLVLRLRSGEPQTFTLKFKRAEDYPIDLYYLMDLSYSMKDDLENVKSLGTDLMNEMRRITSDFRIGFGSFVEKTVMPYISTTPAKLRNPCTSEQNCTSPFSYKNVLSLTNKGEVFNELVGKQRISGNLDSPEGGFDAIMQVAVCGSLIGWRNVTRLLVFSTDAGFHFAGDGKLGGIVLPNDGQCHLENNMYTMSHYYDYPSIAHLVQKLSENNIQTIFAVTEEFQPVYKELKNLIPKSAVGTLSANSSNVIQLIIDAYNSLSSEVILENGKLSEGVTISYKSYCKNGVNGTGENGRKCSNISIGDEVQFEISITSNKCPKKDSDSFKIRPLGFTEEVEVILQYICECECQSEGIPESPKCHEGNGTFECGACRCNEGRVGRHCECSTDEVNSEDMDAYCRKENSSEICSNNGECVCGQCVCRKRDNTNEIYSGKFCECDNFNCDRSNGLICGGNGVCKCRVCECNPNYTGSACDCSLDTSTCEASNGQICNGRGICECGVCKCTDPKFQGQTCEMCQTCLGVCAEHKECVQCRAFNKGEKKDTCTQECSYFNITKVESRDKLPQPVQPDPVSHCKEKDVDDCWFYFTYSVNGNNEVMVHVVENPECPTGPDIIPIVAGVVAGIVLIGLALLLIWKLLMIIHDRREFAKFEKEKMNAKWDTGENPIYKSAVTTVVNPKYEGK
Chain of Integrin beta-1 (Homo sapiens) + Integrin alpha-4 (Homo sapiens) (P13612 whole entry, looked up): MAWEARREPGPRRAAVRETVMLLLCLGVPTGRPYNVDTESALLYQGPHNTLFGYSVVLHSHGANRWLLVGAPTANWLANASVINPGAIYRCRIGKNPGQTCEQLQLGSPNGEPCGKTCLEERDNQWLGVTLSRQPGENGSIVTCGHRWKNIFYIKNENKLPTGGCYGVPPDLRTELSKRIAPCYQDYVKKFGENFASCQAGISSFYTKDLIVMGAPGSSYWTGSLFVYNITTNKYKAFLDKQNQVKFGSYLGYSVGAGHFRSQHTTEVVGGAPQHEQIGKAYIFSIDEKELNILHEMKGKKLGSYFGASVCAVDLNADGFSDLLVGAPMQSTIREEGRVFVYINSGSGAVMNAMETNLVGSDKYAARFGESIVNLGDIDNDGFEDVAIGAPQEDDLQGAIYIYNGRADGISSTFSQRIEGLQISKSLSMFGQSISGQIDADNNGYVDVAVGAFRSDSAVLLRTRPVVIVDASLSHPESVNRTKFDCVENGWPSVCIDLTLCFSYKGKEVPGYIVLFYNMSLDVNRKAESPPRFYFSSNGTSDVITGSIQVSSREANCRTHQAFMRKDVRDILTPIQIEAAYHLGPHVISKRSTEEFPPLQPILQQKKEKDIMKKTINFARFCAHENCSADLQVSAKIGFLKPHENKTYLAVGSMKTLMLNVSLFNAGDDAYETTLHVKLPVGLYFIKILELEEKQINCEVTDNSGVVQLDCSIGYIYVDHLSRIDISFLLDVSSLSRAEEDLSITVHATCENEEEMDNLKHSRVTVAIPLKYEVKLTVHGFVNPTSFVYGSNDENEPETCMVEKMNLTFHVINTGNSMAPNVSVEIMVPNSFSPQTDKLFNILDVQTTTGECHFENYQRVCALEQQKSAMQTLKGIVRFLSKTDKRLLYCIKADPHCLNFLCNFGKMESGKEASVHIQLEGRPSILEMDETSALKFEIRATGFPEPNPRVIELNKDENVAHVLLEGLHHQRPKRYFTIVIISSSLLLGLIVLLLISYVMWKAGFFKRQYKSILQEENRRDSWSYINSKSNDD
Chain of Beta-adrenergic receptor kinase 1 (Homo sapiens) (P25098 whole entry, looked up): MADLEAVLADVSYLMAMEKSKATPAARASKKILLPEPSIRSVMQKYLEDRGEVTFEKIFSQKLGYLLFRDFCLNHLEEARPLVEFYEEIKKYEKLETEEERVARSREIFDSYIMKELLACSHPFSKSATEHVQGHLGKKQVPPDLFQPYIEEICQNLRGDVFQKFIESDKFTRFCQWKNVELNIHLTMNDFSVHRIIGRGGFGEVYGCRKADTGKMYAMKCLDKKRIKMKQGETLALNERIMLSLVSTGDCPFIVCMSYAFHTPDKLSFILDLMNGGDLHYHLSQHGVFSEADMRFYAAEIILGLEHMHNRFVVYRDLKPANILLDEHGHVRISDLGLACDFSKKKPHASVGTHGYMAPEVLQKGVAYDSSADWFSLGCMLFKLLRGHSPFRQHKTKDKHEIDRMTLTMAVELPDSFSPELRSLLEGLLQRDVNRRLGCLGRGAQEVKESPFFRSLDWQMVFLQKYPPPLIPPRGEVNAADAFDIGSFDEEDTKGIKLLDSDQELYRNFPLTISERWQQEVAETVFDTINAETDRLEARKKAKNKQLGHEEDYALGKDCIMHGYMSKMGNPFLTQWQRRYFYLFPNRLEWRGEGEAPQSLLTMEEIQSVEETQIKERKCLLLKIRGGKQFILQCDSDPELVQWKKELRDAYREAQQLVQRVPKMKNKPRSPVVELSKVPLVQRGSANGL
Chain of ATP-binding cassette sub-family B member 6 (Homo sapiens) (Q9NP58 whole entry, looked up): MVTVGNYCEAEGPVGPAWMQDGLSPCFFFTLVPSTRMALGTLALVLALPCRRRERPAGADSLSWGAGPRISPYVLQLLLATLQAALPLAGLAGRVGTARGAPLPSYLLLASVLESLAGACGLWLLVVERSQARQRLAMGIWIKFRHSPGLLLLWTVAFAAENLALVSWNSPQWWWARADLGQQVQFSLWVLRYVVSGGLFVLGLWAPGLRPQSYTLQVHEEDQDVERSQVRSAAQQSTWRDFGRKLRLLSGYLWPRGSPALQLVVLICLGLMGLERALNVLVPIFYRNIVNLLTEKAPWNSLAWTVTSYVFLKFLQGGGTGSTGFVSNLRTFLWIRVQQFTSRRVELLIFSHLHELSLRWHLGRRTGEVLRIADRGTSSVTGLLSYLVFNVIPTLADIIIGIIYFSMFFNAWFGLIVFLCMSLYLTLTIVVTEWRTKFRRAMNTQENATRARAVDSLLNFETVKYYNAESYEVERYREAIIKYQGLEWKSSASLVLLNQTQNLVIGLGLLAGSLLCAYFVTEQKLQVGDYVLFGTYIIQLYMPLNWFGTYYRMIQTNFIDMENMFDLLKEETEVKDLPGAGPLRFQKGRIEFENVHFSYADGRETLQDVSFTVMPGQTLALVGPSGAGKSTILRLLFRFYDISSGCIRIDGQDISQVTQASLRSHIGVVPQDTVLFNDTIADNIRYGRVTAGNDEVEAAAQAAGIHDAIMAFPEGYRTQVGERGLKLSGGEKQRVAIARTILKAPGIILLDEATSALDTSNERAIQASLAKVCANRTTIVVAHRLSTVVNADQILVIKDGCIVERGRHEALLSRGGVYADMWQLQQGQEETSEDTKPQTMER
Chain of AP-2 complex subunit beta (Homo sapiens) (P63010 whole entry, looked up, the tested form may be a part, one chain of several): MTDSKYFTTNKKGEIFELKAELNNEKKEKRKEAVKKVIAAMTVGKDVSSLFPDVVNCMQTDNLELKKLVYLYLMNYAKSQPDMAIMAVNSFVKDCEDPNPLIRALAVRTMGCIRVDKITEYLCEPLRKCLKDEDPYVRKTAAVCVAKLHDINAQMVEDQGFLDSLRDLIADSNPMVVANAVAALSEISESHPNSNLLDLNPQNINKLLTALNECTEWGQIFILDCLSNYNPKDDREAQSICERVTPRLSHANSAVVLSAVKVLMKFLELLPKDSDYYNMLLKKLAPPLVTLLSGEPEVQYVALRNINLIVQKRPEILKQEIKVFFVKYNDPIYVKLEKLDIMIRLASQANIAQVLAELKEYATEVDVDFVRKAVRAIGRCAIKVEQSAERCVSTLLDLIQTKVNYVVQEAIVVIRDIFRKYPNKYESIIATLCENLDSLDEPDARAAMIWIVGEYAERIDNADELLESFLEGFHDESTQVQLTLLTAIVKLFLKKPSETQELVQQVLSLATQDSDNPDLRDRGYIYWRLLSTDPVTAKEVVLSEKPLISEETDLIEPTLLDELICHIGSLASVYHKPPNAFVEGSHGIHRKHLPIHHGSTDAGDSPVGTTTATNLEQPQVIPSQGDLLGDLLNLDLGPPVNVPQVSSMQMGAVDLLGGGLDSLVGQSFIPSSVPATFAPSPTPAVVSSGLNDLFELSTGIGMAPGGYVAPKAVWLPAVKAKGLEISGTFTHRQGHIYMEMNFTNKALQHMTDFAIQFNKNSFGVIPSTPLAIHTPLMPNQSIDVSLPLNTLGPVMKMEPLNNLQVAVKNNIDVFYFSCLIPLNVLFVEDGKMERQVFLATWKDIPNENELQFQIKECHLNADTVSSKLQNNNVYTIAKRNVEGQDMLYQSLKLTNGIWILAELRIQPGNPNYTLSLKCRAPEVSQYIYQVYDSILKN

With `CC(COc1ccccc1)NC(C)C(O)c1ccc(O)cc1` (stereo not given), the percent of DMSO control GFP in experiment [1] was 104% (inactive). Further, the GFP response vs DMSO was 101% (inactive) in experiment [2] and 103% (inactive) in experiment [4]. Also, the percent response of DMSO control in [3] is 111% (inactive). Further, the GFP response, % of DMSO in experiment [5] was 108% (inactive). Further, the double positive events in [6] came out at 55.7%. In addition, the vesicle binding response in experiment [6] is 203% (inactive). The inhibition was -496% (inactive) in experiment [7], 37.9% (inactive) in experiment [10] and 9% (inactive) in experiment [14]. The superoxide response (% of plate) in experiment [8] is 107% (inactive). Also, the aptamer binding inhibition in experiment [9] was -1% (inactive). Moreover, the response in [11] was -3.92% (inactive). Besides, in experiment [12], the binding (% of control) is 100% (inactive). The efflux inhibition (fraction of control) in experiment [13] was -0.05 (inactive). In experiment [15], the differentiation response was -19.6% (inactive).

`CCNC(=S)Nc1ccc(OC(F)(F)F)cc1`: the percent of DMSO control GFP in experiment [1] is 105% (inactive). The values for the GFP response vs DMSO in experiment [2] and in experiment [4] were 107% (inactive) and 103% (inactive), respectively. For the same compound, the percent response of DMSO control in experiment [3] is 102% (inactive). The GFP response, % of DMSO in experiment [5] is 98.7% (inactive). Besides, in experiment [6], the double positive events worked out at 60.6%. The vesicle binding response in experiment [6] was 166% (inactive). In addition, the values for the inhibition in experiment [7], in experiment [10] and in [14] were -1.17% (inactive), 43.4% (inactive) and -3% (inactive), respectively. Also, the superoxide response (% of plate) in experiment [8] was 93.5% (inactive). The aptamer binding inhibition in experiment [9] was 1% (inactive). In experiment [11], the response was -22.5% (inactive). The binding (% of control) in experiment [12] was 101% (inactive). The efflux inhibition (fraction of control) in experiment [13] was -0.05 (inactive). Further, the differentiation response in [15] was 11.1% (inactive).

In the case of `O=C(NNC(=O)c1cccs1)c1ccco1`, the percent of DMSO control GFP in experiment [1] was 104% (inactive). For the same compound, the GFP response vs DMSO in experiment [2] is 104% (inactive); in [4], 111% (inactive). Besides, the percent response of DMSO control in experiment [3] is 111% (inactive). Also, in [5], the GFP response, % of DMSO was 111% (inactive). The double positive events in [6] amounted to 56.8%. The vesicle binding response in [6] is 159% (inactive). Further, the inhibition in experiment [7] was -3.04% (inactive); in experiment [10] it was -10.8% (inactive); in experiment [14], 16% (inactive). Also, the superoxide response (% of plate) in experiment [8] was 95.2% (inactive). Also, the aptamer binding inhibition in experiment [9] was 1% (inactive). Further, in experiment [11], the response is 8.92% (inactive). The binding (% of control) in experiment [12] was 102% (inactive). For the same compound, in experiment [13], the efflux inhibition (fraction of control) is -0.05 (inactive). Moreover, in [15], the differentiation response is 1.41% (inactive).

Turning to `Cn1c2ccccc2c2cc(/C=C(\NC(=O)c3ccccc3)C(=O)O)ccc21`, the percent of DMSO control GFP in experiment [1] was 95.6% (inactive). Also, the figures for the GFP response vs DMSO in experiment [2] and in experiment [4] were 90.8% (inactive) and 92.3% (inactive), respectively. For the same compound, the percent response of DMSO control in [3] was 106% (inactive). Further, in experiment [5], the GFP response, % of DMSO is 95.7% (inactive). Further, in experiment [6], the double positive events was 58%. The vesicle binding response in [6] was 107% (inactive). The inhibition is -9.57% (inactive) in experiment [7], -8.15% (inactive) in [10] and 10% (inactive) in experiment [14]. Moreover, in experiment [8], the superoxide response (% of plate) is 111% (inactive). In addition, the aptamer binding inhibition in experiment [9] was 3% (inactive). Also, the response in experiment [11] is 1.01% (inactive). Besides, in experiment [12], the binding (% of control) was 96.5% (inactive). Further, the efflux inhibition (fraction of control) in experiment [13] is -0.43 (inactive). The differentiation response in experiment [15] is -14.7% (inactive).

For the compound `CCOC(=O)Nc1ccc2c(c1)N(C(=O)CCN1CCOCC1)c1ccccc1S2`, the percent of DMSO control GFP in experiment [1] was 107% (inactive). Besides, the GFP response vs DMSO is 102% (inactive) in experiment [2] and 92.3% (inactive) in experiment [4]. Further, the percent response of DMSO control in experiment [3] was 109% (inactive). Besides, the GFP response, % of DMSO in experiment [5] was 109% (inactive). In addition, the double positive events in [6] was 48.8%. Moreover, in experiment [6], the vesicle binding response was 120% (inactive). For the same compound, the inhibition in experiment [7] is -8.64% (inactive); in experiment [10], 9.79% (inactive); in experiment [14] it was 8% (inactive). Besides, the superoxide response (% of plate) in experiment [8] was 106% (inactive). Also, the aptamer binding inhibition in experiment [9] was 0% (inactive). Besides, the response in experiment [11] is -2.72% (inactive). The binding (% of control) in [12] was 97.3% (inactive). Moreover, the efflux inhibition (fraction of control) in experiment [13] is -0.43 (inactive). Also, the differentiation response in [15] is -8.27% (inactive).
